Reference: PubChem BioAssay (Tox21)
Records with an inconclusive call do not appear. A number with no mark means an inactive call. Calls of active or inactive are those of the source. Calls come from the whole dose curve.

Biological target: Vitamin D3 receptor (Homo sapiens) (UniProt P11473)
Experiment: qHTS assay to identify small molecule agonists of the vitamin D receptor (VDR) signaling pathway (AID 743222)
Conditions: HEK293T VDR-UAS-bla, beta-lactamase FRET ratio, 16 h; series mostly up to 63.5 µM; activation: at the top concentration
Description: National Center for Advancing Translational Sciences [NCATS]
NIH Chemical Genomics Center [NCGC]
U.S. Environmental Protection Agency [EPA]
National Institutes of Environmental Health Sciences [NIEHS]
National Toxicology Program [NTP]
U.S. Food and Drug Administration [FDA]
The vitamin D receptor (VDR), a member of nuclear hormone receptor superfamily, plays a critical role in calcium homeostasis and bone metabolism. It is also involved in cell differentiation and growth, and thrombogenicity.
Tox21 Assay Protocol Summary:
VDR-bla cells were dispensed at 2,000 cells/6 uL/well into black wall/clear-bottom 1536-well plates using a Multidrop Combi (Thermo Fisher Scientific, Waltham, MA) dispenser. After the assay plates were incubated at a 37C and 5% CO2 for 4 h, 23 nL of compounds dissolved in DMSO, positive controls or DMSO only was transferred to the assay plate by a Pintool station (Kalypsys, San Diego, CA). The plates were incubated at 37C and 5% CO2 for 16 h. After 1 uL of LiveBLAzerTM B/G FRET substrate was added using a Bioraptr Flying Reagent Dispenser (FRD) workstation (Beckman Coulter, Indianapolis, IN, USA), the plates were incubated at room temperature for 2 h, and fluorescence intensity was measured by an Envision plate reader (PerkinElmer, Shelton, CT).
% is set by controls: 0 for no effect and ±100 for the full control effect.

Vitamin D3 receptor (Homo sapiens), sequence (P11473 whole entry, looked up): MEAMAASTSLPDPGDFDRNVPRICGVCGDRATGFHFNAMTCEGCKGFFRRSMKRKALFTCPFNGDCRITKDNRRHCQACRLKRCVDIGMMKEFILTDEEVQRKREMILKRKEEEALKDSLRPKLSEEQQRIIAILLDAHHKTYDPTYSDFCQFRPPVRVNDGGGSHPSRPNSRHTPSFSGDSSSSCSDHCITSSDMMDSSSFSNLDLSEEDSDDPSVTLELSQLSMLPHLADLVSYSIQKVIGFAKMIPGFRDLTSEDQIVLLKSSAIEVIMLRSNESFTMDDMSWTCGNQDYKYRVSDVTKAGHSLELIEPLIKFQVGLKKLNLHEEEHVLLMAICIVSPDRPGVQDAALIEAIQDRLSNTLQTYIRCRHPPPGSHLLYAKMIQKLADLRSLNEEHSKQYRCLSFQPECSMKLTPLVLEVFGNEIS

| Compound | activation | outcome |
| --- | --- | --- |
| O=S1(=O)OCCO1 | 6.34% [at 81.1 µM] | – |
| O=C(Cl)C(Cl)Cl | -1.86% | – |
| N#CC(Br)(Br)C(N)=O | -0.621% | – |
| CC(C)C(C)(N)C#N (stereo not given) | 5.58% | – |
| Cl/C=C/CCl | 0.199% [at 81.1 µM] | – |
| N#CN | -2.74% [at 236 µM] | – |
| CN(C)CCN(C)C | 7.81% | – |
| CN=CNc1ccc(C)cc1C | 1.9% | – |
| O=c1[nH]c2ccccc2n1C1CCNCC1 | -0.518% | – |
| C=C1CC[C@@]2(O)[C@H]3Cc4ccc(O)c5c4[C@@]2(CCN3CC2CC2)[C@H]1O5 | 1.7% | – |
| O=C(Cl)C(Cl)(Cl)Cl | -5.68% [at 81.1 µM] | – |
| CC(Cc1ccccc1)NCCCCl (stereo not given) | 1.9% | – |
| O=C(NC(=O)c1c(F)cccc1F)Nc1cc(Cl)c(F)c(Cl)c1F | 2.15% | – |
| ClCOCCl | 0.833% [at 81.1 µM] | – |
| ClC(Cl)(Cl)Cl | -4.54% | – |
| CON(C)C(=O)Nc1ccc(Br)c(Cl)c1 | 0.373% | – |
| [P]#[In] | 0.433% | – |
| O=C(Cl)CCl | -3.82% [at 81.1 µM] | – |
| O=C(Cl)c1ccccc1 | 0.978% [at 81.1 µM] | – |
| N[C@@H]1C[C@H]1c1ccccc1 | 1.06% | – |

| Compound | activation | outcome |
| --- | --- | --- |
| CON(C)C(=O)Nc1ccc(Br)cc1 | 5.08% | – |
| OCC(Cl)CCl (stereo not given) | -0.829% | – |
| C=CC1(C)OC(=O)N(c2cc(Cl)cc(Cl)c2)C1=O (stereo not given) | – | inactive |
| CCOC(=O)CC(SP(=S)(OC)OC)C(=O)OCC (stereo not given) | -1.1% | – |
| C=CCc1cc(OC)c2c(c1)OCO2 | 1.39% [at 81.1 µM] | – |
| CCCCCCC1CCOC1=O (stereo not given) | 8.13% | – |
| CCCCCCCCBr | 0.966% | – |
| COc1cccc(C=O)c1 | -0.843% | – |
| COC(=O)c1ccccc1CS(=O)(=O)NC(=O)Nc1nc(OC)cc(OC)n1 | 0.373% | – |
| ClC1=C(Cl)C2(Cl)C(CBr)CC1(Cl)C2(Cl)Cl (stereo not given) | – | inactive |
| O=C(O)c1c(Cl)ccc2cc(Cl)cnc12 | 0.846% | – |
| CC(C)(O)C(Cl)(Cl)Cl | -5.85% | – |
| CC1N=C(N)OC1c1ccccc1 (stereo not given) | 3.32% [at 81.1 µM] | – |
| CC(C)c1ccc(O)cc1 | -1% | – |
| CNC(=O)O/N=C(/CSC)C(C)(C)C | 1.49% | – |
| CC(C)(N)Cc1ccc(Cl)cc1 | 0.418% | – |
| CCC1(c2ccccc2)CCC(=O)NC1=O (stereo not given) | -0.831% | – |
| CC(C)(C)NC[C@H](O)c1ccc(O)cc1Cl | 6.02% | – |
| CCOP(=S)(OCC)SCCl | -0.0158% | – |
| O=C(O)CBr | 4.61% | – |
